# Measurements: the supplement of paper PMC7261846
# Where a name gives a salt, the structure may show the parent alone. ± gives the uncertainty stated by the source.
# System: Candida albicans SNY425 biofilm
# Test: biofilm OD600 with compound plus antifungal (OD600 (absorbance)); higher = more biofilm remaining
# [1] = assay detail: disruption of 24-h mature biofilm (compound + antifungal for a second 24 h)
# [2] = assay detail: sustained inhibition (compound + antifungal during 90-min adherence and 24-h growth)
SMILES,biofilm OD600 [1],biofilm OD600 [2]
CSCCC(C=O)NC(=O)C(CC(C)C)NC(=O)[C@H](CC(C)C)NC(C)=O (stereo not given in full) [Calpain Inhibitor II (ALLM)] + CC[C@H](C)C[C@H](C)CCCCCCCCC(=O)N[C@H]1C[C@@H](O)[C@@H](NCCN)NC(=O)[C@@H]2[C@@H](O)CCN2C(=O)[C@H]([C@H](O)CCN)NC(=O)[C@H]([C@H](O)[C@@H](O)c2ccc(O)cc2)NC(=O)[C@@H]2C[C@@H](O)CN2C(=O)[C@H]([C@@H](C)O)NC1=O [caspofungin] (first compound 12.5 µM),0.249 ± 0.0042,0.178 ± 0.0059
NCC1CCC(C(=O)N[C@@H](Cc2ccccc2)C(=O)Nc2ccc(CC(=O)O)cc2)CC1 (stereo not given in full) + CC[C@H](C)C[C@H](C)CCCCCCCCC(=O)N[C@H]1C[C@@H](O)[C@@H](NCCN)NC(=O)[C@@H]2[C@@H](O)CCN2C(=O)[C@H]([C@H](O)CCN)NC(=O)[C@H]([C@H](O)[C@@H](O)c2ccc(O)cc2)NC(=O)[C@@H]2C[C@@H](O)CN2C(=O)[C@H]([C@@H](C)O)NC1=O [caspofungin] (first compound 12.5 µM),0.26 ± 0.0081,0.191 ± 0.024
CCCC[C@@H](C=O)NC(=O)[C@H](CC(C)C)NC(=O)OCc1ccccc1 [Calpeptin] + OC(Cn1cncn1)(Cn1cncn1)c1ccc(F)cc1F [fluconazole] (first compound 12.5 µM),0.26 ± 0.0076,0.162 ± 0.01
N[C@H](C(=O)O)[C@@H]1CC(Cl)=NO1 [Acivicin] + OC(Cn1cncn1)(Cn1cncn1)c1ccc(F)cc1F [fluconazole] (first compound 4 µM),0.279 ± 0.0067,0.123 ± 0.0055
CSCCC(C=O)NC(=O)C(CC(C)C)NC(=O)[C@H](CC(C)C)NC(C)=O (stereo not given in full) [Calpain Inhibitor II (ALLM)] + OC(Cn1cncn1)(Cn1cncn1)c1ccc(F)cc1F [fluconazole] (first compound 12.5 µM),0.239 ± 0.0058,0.146 ± 0.0052
CCCC[C@@H](C=O)NC(=O)OC(C)(C)C + CC[C@H](C)C[C@H](C)CCCCCCCCC(=O)N[C@H]1C[C@@H](O)[C@@H](NCCN)NC(=O)[C@@H]2[C@@H](O)CCN2C(=O)[C@H]([C@H](O)CCN)NC(=O)[C@H]([C@H](O)[C@@H](O)c2ccc(O)cc2)NC(=O)[C@@H]2C[C@@H](O)CN2C(=O)[C@H]([C@@H](C)O)NC1=O [caspofungin] (first compound 12.5 µM),0.254 ± 0.0097,0.167 ± 0.0058
Cc1c(O)cccc1C(=O)N[C@@H](CSc1ccccc1)[C@H](O)CN1C[C@H]2CCCC[C@H]2C[C@H]1C(=O)NC(C)(C)C [nelfinavir] + C[C@@H]1[C@H](O)[C@@H](C)/C=C/C=C/C=C/C=C/C=C/C=C/C=C/[C@H](O[C@@H]2O[C@H](C)[C@@H](O)[C@H](N)[C@@H]2O)C[C@@H]2O[C@](O)(C[C@@H](O)C[C@@H](O)[C@H](O)CC[C@@H](O)C[C@@H](O)CC(=O)O[C@H]1C)C[C@H](O)[C@H]2C(=O)O [amphotericin B] (first compound 12.5 µM),0.237 ± 0.0057,0.112 ± 0.01
CCCCCCCCCC(=O)N[C@@H](CCCN=C(N)N)C(=O)N[C@H](C(=O)N[C@@H](CCCCN)C(=O)N[C@@H](CCCN=C(N)N)C(=O)CCl)C(C)C + C[C@@H]1[C@H](O)[C@@H](C)/C=C/C=C/C=C/C=C/C=C/C=C/C=C/[C@H](O[C@@H]2O[C@H](C)[C@@H](O)[C@H](N)[C@@H]2O)C[C@@H]2O[C@](O)(C[C@@H](O)C[C@@H](O)[C@H](O)CC[C@@H](O)C[C@@H](O)CC(=O)O[C@H]1C)C[C@H](O)[C@H]2C(=O)O [amphotericin B] (first compound 4 µM),0.261 ± 0.0041,0.188 ± 0.0044
CC(C)C[C@H](NC(=O)[C@H]1O[C@@H]1C(=O)O)C(=O)NCCCCN=C(N)N + OC(Cn1cncn1)(Cn1cncn1)c1ccc(F)cc1F [fluconazole] (first compound 12.5 µM),0.255 ± 0.012,0.149 ± 0.0057
N[C@H](C(=O)O)[C@@H]1CC(Cl)=NO1 [Acivicin] + C[C@@H]1[C@H](O)[C@@H](C)/C=C/C=C/C=C/C=C/C=C/C=C/C=C/[C@H](O[C@@H]2O[C@H](C)[C@@H](O)[C@H](N)[C@@H]2O)C[C@@H]2O[C@](O)(C[C@@H](O)C[C@@H](O)[C@H](O)CC[C@@H](O)C[C@@H](O)CC(=O)O[C@H]1C)C[C@H](O)[C@H]2C(=O)O [amphotericin B] (first compound 4 µM),0.31 ± 0.0054,0.181 ± 0.006
NC(=O)c1cccc(-c2cccc(OC(=O)NC3CCCCC3)c2)c1 + CC[C@H](C)C[C@H](C)CCCCCCCCC(=O)N[C@H]1C[C@@H](O)[C@@H](NCCN)NC(=O)[C@@H]2[C@@H](O)CCN2C(=O)[C@H]([C@H](O)CCN)NC(=O)[C@H]([C@H](O)[C@@H](O)c2ccc(O)cc2)NC(=O)[C@@H]2C[C@@H](O)CN2C(=O)[C@H]([C@@H](C)O)NC1=O [caspofungin] (first compound 12.5 µM),0.283 ± 0.011,0.171 ± 0.0069
C[C@H](NC(=O)[C@@H]1CCCN1C(=O)[C@@H]1CCCN1C(=O)[C@@H](O)[C@H](N)Cc1ccccc1)C(N)=O [Apstatin] + CC[C@H](C)C[C@H](C)CCCCCCCCC(=O)N[C@H]1C[C@@H](O)[C@@H](NCCN)NC(=O)[C@@H]2[C@@H](O)CCN2C(=O)[C@H]([C@H](O)CCN)NC(=O)[C@H]([C@H](O)[C@@H](O)c2ccc(O)cc2)NC(=O)[C@@H]2C[C@@H](O)CN2C(=O)[C@H]([C@@H](C)O)NC1=O [caspofungin] (first compound 12.5 µM),0.292 ± 0.0095,0.185 ± 0.0079
CO[C@@H]1[C@H](OC(=O)/C=C/C=C/C=C/C=C/C(=O)O)CC[C@]2(CO2)[C@H]1[C@@]1(C)O[C@@H]1CC=C(C)C [Fumagillin] + C[C@@H]1[C@H](O)[C@@H](C)/C=C/C=C/C=C/C=C/C=C/C=C/C=C/[C@H](O[C@@H]2O[C@H](C)[C@@H](O)[C@H](N)[C@@H]2O)C[C@@H]2O[C@](O)(C[C@@H](O)C[C@@H](O)[C@H](O)CC[C@@H](O)C[C@@H](O)CC(=O)O[C@H]1C)C[C@H](O)[C@H]2C(=O)O [amphotericin B] (first compound 12.5 µM),0.264 ± 0.0097,0.185 ± 0.0052
COC(=O)C[C@H](NC(=O)[C@H](C)NC(=O)[C@@H](NC(=O)OCc1ccccc1)C(C)C)C(=O)CF + C[C@@H]1[C@H](O)[C@@H](C)/C=C/C=C/C=C/C=C/C=C/C=C/C=C/[C@H](O[C@@H]2O[C@H](C)[C@@H](O)[C@H](N)[C@@H]2O)C[C@@H]2O[C@](O)(C[C@@H](O)C[C@@H](O)[C@H](O)CC[C@@H](O)C[C@@H](O)CC(=O)O[C@H]1C)C[C@H](O)[C@H]2C(=O)O [amphotericin B] (first compound 12.5 µM),0.296 ± 0.013,0.184 ± 0.011
CC(C)CCNC(=O)[C@H](CC(C)C)NC(=O)[C@H]1O[C@@H]1C(=O)O + OC(Cn1cncn1)(Cn1cncn1)c1ccc(F)cc1F [fluconazole] (first compound 12.5 µM),0.25 ± 0.0093,0.143 ± 0.008
CCCC[C@@H](C=O)NC(=O)[C@H](CC(C)C)NC(=O)OCc1ccccc1 [Calpeptin] + CC[C@H](C)C[C@H](C)CCCCCCCCC(=O)N[C@H]1C[C@@H](O)[C@@H](NCCN)NC(=O)[C@@H]2[C@@H](O)CCN2C(=O)[C@H]([C@H](O)CCN)NC(=O)[C@H]([C@H](O)[C@@H](O)c2ccc(O)cc2)NC(=O)[C@@H]2C[C@@H](O)CN2C(=O)[C@H]([C@@H](C)O)NC1=O [caspofungin] (first compound 12.5 µM),0.263 ± 0.0082,0.174 ± 0.0085
N=C(N)Nc1ccc(C(=O)Oc2ccc3cc(C(=N)N)ccc3c2)cc1 [Nafamostat mesylate] + C[C@@H]1[C@H](O)[C@@H](C)/C=C/C=C/C=C/C=C/C=C/C=C/C=C/[C@H](O[C@@H]2O[C@H](C)[C@@H](O)[C@H](N)[C@@H]2O)C[C@@H]2O[C@](O)(C[C@@H](O)C[C@@H](O)[C@H](O)CC[C@@H](O)C[C@@H](O)CC(=O)O[C@H]1C)C[C@H](O)[C@H]2C(=O)O [amphotericin B] (first compound 12.5 µM),0.257 ± 0.012,0.171 ± 0.011
CC(C)c1nc(CN(C)C(=O)N[C@H](C(=O)N[C@@H](Cc2ccccc2)C[C@H](O)[C@H](Cc2ccccc2)NC(=O)OCc2cncs2)C(C)C)cs1 [ritonavir] + C[C@@H]1[C@H](O)[C@@H](C)/C=C/C=C/C=C/C=C/C=C/C=C/C=C/[C@H](O[C@@H]2O[C@H](C)[C@@H](O)[C@H](N)[C@@H]2O)C[C@@H]2O[C@](O)(C[C@@H](O)C[C@@H](O)[C@H](O)CC[C@@H](O)C[C@@H](O)CC(=O)O[C@H]1C)C[C@H](O)[C@H]2C(=O)O [amphotericin B] (first compound 12.5 µM),0.246 ± 0.0053,0.146 ± 0.0034
CC(C)c1nc(CN(C)C(=O)N[C@H](C(=O)N[C@@H](Cc2ccccc2)C[C@H](O)[C@H](Cc2ccccc2)NC(=O)OCc2cncs2)C(C)C)cs1 [ritonavir] + OC(Cn1cncn1)(Cn1cncn1)c1ccc(F)cc1F [fluconazole] (first compound 12.5 µM),0.249 ± 0.0077,0.168 ± 0.014
CCCCCCCCCC(=O)N[C@@H](CCCN=C(N)N)C(=O)N[C@H](C(=O)N[C@@H](CCCCN)C(=O)N[C@@H](CCCN=C(N)N)C(=O)CCl)C(C)C + CC[C@H](C)C[C@H](C)CCCCCCCCC(=O)N[C@H]1C[C@@H](O)[C@@H](NCCN)NC(=O)[C@@H]2[C@@H](O)CCN2C(=O)[C@H]([C@H](O)CCN)NC(=O)[C@H]([C@H](O)[C@@H](O)c2ccc(O)cc2)NC(=O)[C@@H]2C[C@@H](O)CN2C(=O)[C@H]([C@@H](C)O)NC1=O [caspofungin] (first compound 4 µM),0.18 ± 0.013,0.141 ± 0.018
